# An excerpt weighted towards active compounds, which were near 4% of everything screened.
# Measles CPE – compounds protecting cells from measles virus cytopathic effect, primary screen, measles RdRp inhibitor project, single point, MLSMR library, absorbance | actives 1.5% (n = 140,000) | Measles virus-infected cells, CPE protection | AID 841, 2007 | protection (pct of control), % at 4 µM; in the data active means protection mostly above about 24%, no sharp cut-off; inactive means mostly below about 26%
# ROMK mod – ROMK potassium channel modulators, primary screen, cell-based, thallium flux, MLSMR library. ATP-sensitive inward rectifier potassium channel 1 (Homo sapiens), P48048. Tet-inducible ROMK, thallium flux fluorescence; actives lie on both sides. B-score at 10 µM. actives 2% (n = 130,000);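 active means signal ratio slope over the read window, or its plate-corrected B-score, at least 3 SD from the plate mean, either direction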;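 further: B-score of the F/F0 ratio slope over 7 to 12 s after thallium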
# Arbovirus inh – antivirals against arbovirus infection, primary screen, cell-based, full library, 10K replicate subset | actives 0.37% (n = 200,000) | inhibition, % at 10 µM | AID 1251, 2008 | arbovirus infection cell-based antiviral screen; in the data active means inhibition above about 30%
# KCC2 mod – KCC2 cotransporter modulators, thallium flux, primary screen, cell-based, HEK293 KCC2, FluoZin-2 fluorescence, MLSMR | KCC2 cells, thallium flux FluoZin-2 fluorescence | B-score of Tl+ flux slope (higher = more flux/activation; lower = inhibition) at 10 µM | actives 2.2% (n = 190,000) | AID 1456, 2008;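 active means thallium flux slope and its plate-corrected score both differing from the plate sample mean at a set confidence after two filtering rounds, in either direction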;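 further: slope of fluorescence scaled to starting intensity during 10 to 20 s after thallium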
# HSV augment – enhancers of HSV replication in host cells, fold increase, host cell viability; HSV replication augmentation in cells; maximum fold increase; AID 1956, 2009; actives 0.005% (n = 220,000); in the data active means maximum fold increase above about 1.5; inconclusive means no clear call, values can overlap the other calls; tested in PC3 cells
# ROMK hit retest – ROMK channel modulator hit retest, confirmation, cell-based, thallium flux, duplicate, resupplied hits; actives 54% (n = 3,000); normalized thallium flux (F/F0 slope) at 10 µM; shares compounds with ROMK mod; AID 1917, 2009; fluorescence ratio; active compounds read low;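 active means Flux at 10 µM at least 3 SD below or above vehicle control mean in one or both replicates; inconclusive means no clear call, values can overlap the other calls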
# An asterisk follows results filed as active; i = inactive; u = inconclusive; x = not tested or not shown.
SMILES,Measles CPE,ROMK mod,Arbovirus inh,KCC2 mod,HSV augment,ROMK hit retest
O=C(COc1cccc(Br)c1)NN=C1c2ccccc2-c2ccccc21,7,x,-10,1.5,i,x
CCc1ccc(OCC(=O)NNC(=O)c2cc3ccccc3o2)cc1,x,-0.011,-11,1.9,i,x
COCCCNC(=S)N/N=C/c1cccc(OC)c1O,x,x,x,0.33,i,x
COc1ccc(N/N=C(\C#N)C(N)=O)cc1,8,x,-12,-0.17,i,x
O=C(Cc1cccc2ccccc12)N1CCN(c2ncccn2)CC1,x,-1.5,-1,-1.1,i,x
Nc1c2c(nc3ccc(Br)cc13)N(c1ccccc1)CC2,13,-0.17,8,-0.073,i,x
CCCCN(C)CCNC(=O)CCNC(=O)Cn1ccc2ccccc2c1=O,x,-0.048,9,-0.12,i,x
Cc1ccc(CNC(=O)CSc2c3c(nc4cc(Cl)ccc24)CCCC3)o1,16,x,3,-1.6,i,x
COc1cccc(-c2cc(C(=O)Nc3cccnc3)no2)c1,7,5.9*,-10,x,i,0.089
CC(NC(=O)CC12CC3CC(CC(C3)C1)C2)C(=O)O (stereo unspecified),5,2.1*,8,-0.53,i,0.091
CC(=O)c1ccc(-c2ccc(C(=O)N3CCCc4ccccc43)o2)cc1,x,-3.5*,-5,-3,i,0.057*
CSc1ccc(/C=C(\C#N)C(=O)NC2CCCCC2)cc1,9,-2.5*,-12,-0.53,i,0.054*
Cn1c(=O)c(=O)n(C)c2cc(S(=O)(=O)N3CCCC3C(=O)NCc3cccs3)ccc21 (stereo unspecified),x,x,x,0.029,i,x
Cc1cc(N)n(-c2ccc(C(=O)O)cc2)n1,x,0.44,-2,-0.62,i,x
CNC(=S)N1CCN(c2ccc(Cl)c(Cl)c2)CC1,x,-0.055,12,-0.68,i,x
COc1ccc(NC(C)=O)cc1S(=O)(=O)Nc1ccc2c(c1)OCCO2,x,-0.0023,1,-0.76,i,x
O=C(O)c1cc2ccccc2c2cc(Br)ccc12,x,x,x,-1.5,i,x
COc1ccc(C(=O)CSc2nnc(CNc3ccc(F)cc3)o2)cc1,x,-0.81,-6,-0.27,i,x
COc1cc(C(=O)Nc2ccc3c(c2)CCN3C(C)=O)cc(OC)c1OC,x,4.5*,-16,1.9,i,0.079
O=C(CN1CCC(c2nc3ccccc3s2)CC1)NCc1ccccc1,14,-3*,2,-0.18,i,0.073
Oc1ccc(C=Nc2ccc3ncccc3c2)c(O)c1,7,0.16,-25,-0.97,u,x
COc1ccc(S(=O)(=O)Cc2ccc(C(=O)NC3CCCC3)o2)cc1,13,x,7,0.15,i,x
COc1ccc(CNC(=O)C/C(C)=N/NC(=O)COc2ccc(C)cc2Br)cc1,x,3.4*,-18,-0.56,i,0.074
CCOCC(=O)Nc1cc(C(=O)Nc2ccc(F)cc2)ccc1Cl,x,x,-6,x,i,x
O=C(C1CC(c2ccc(F)cc2)=NO1)N1CCCc2ccccc21 (stereo unspecified),2,-1.4,0,-1.8,i,x
SMILES,Measles CPE,ROMK mod,Arbovirus inh,KCC2 mod,HSV augment,ROMK hit retest
CCOC(=O)C(NC(C)=O)C(=O)Nc1ccc(C(C)(C)C)cc1 (stereo unspecified),x,3.5*,0,0.3,i,0.082
COc1cccc([C@@H]2Oc3ccc(OC)cc3C(=O)[C@H]2OC(=O)Nc2cc(OC)c(OC)c(OC)c2)c1,14,2.3,5,0.17,i,x
O=C1CC(N2CCCCC2)C(=O)N1c1ccccc1 (stereo unspecified),23,x,-3,0.032,i,x
C=CCC(C=C)[N+]1(CC(=O)OC)CCCCC1 (stereo unspecified),x,0.0028,1,0.29,i,x
CN1CCN(C(=O)C2(NC(=O)Nc3ccccc3Cl)CCCCC2)CC1,5,0.46,7,0.59,i,x
CCC(c1nnnn1C(C)(C)CC)N(CCN1CCOCC1)Cc1cc2cc(C)ccc2[nH]c1=O (stereo unspecified),25,-4.8*,22,0.27,x,u
N/C(=N\OC(=O)c1ccc(Cl)c([N+](=O)[O-])c1)c1ccccn1,x,-3.8*,12,0.12,i,0.079
COC(=O)Cc1cc(=O)[nH]c(/N=C(\N)Nc2ccc(C)cc2)n1,3,x,2,-0.12,i,x
Cc1ccc(C)c(OCC(O)CN2CCC(CN3C(=O)c4cccc5cccc(c45)C3=O)CC2)c1 (stereo unspecified),6,-4.7*,-43,0.73,i,u
CCn1c(-c2csc3ccccc23)n[nH]c1=S,26,x,-7,1,i,x
O=C(c1cc(-c2cccs2)on1)N1CCc2ccccc2C1,7,x,-4,-0.97,i,x
N#C/C(=C\c1cccc([N+](=O)[O-])c1)c1ccccn1,x,-3.6*,-5,0.054,i,0.046*
O=c1/c(=C/c2ccccn2)sc2nc3ccccc3n12,18,0.29,0,x,x,x
Cc1cc(NC(=O)CSc2nc3ccccc3c(=O)n2C2CCCC2)no1,4,2.9*,-20,0.37,i,u
Cc1cc2nc3n(c2cc1C)CC1CC(C(=O)NCc2cccc(C(F)(F)F)c2)N(C)C31 (stereo unspecified),x,x,x,0.25,i,x
CCCCOc1ccc2c(c1)/C(=C(\C(Cl)=C(Cl)Cl)[N+](=O)[O-])N2,x,-5.6*,-3,-0.1,i,0.054*
CC1CCN(C(=O)c2ccc(CNc3c(N4CCCC4)c(=O)c3=O)cc2)CC1,x,-0.97,x,1.3,i,x
CC1(c2ccccc2)NC(=O)N(N)C1=O (stereo unspecified),x,x,-4,-0.008,i,x
Cn1c(O)c(N=Nc2ccc(F)cc2)c2ccccc21,x,-1.8,-2,-0.042,i,x
Clc1ccc(OCCn2ccnc2)c2ccccc12,4,-3.2*,-8,x,i,u
CC(C)CC(=O)CC1(O)C(=O)Nc2ccccc21 (stereo unspecified),x,0.41,17,0.48,i,x
CC1=C(C(=O)OCc2ccccc2)C(/C=C/c2ccccc2)N2C(=O)CCSC2=N1 (stereo unspecified),7,-4.9*,-24,-0.9,i,0.083
C/C(O)=C\c1nc2ccccc2oc1=O,28*,x,-10,0.94,i,0.074
C/C(=N\NC(=S)NCCc1ccccc1)c1cccc(Br)c1,x,1.2,-7,-0.17,i,x
CC(C)c1ccc(/C=C(\c2nc3ccccc3[nH]2)S(=O)(=O)c2ccccc2)cc1,0,-3.7*,-33,-0.37,i,0.06*

# High-throughput results from PubChem.
